“And” between values parts separate entries of the source, which are not always exact repeats. Equal entries are not always repeated. About 2,000 (36%) of roughly 5,500 compounds were called active. Inconclusive results (about 18%) are left out. Cut-off read from the data, not from the text of the source: active = normalized growth mostly below about 0.91 (no sharp cut-off); inconclusive = no clear call, values can overlap the other calls; inactive = mostly above about 0.92. Some of the results follow.
Experiment: chemical genetic growth profiling, strain panel (AID 1159580);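 note: tested at 20 µM; growth read once vehicle control cultures reached saturation at 30 °C; 1 = growth at the plate median or of vehicle wells; lower values mean less growth of the strain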
Conditions: S. cerevisiae deletion strains, growth OD

Measured: normalized growth

C[C@H]1O[C@@H](O[C@H]2[C@@H](O)C[C@H](O[C@H]3[C@@H](O)C[C@H](O[C@H]4CC[C@]5(C)C6C[C@@H](O)[C@]7(C)[C@@H](C8=CC(=O)OC8)CC[C@]7(O)C6CC[C@@H]5C4)O[C@@H]3C)O[C@@H]2C)C[C@H](O)[C@@H]1O (stereo partly drawn)
inactive: locus YAL013W, strain DEP1, hits give low values 0.992 | locus YAL021C, strain ccr4, hits give low values 0.982 | locus YAL026C, strain drs2, hits give low values 1.01 | locus YAL030W, strain snc1, hits give low values 0.991 | locus YBL061C, strain skt5, hits give low values 0.99 | locus YBR009C, strain hhf1, hits give low values 1.08 | locus YBR021W, strain FUR4, hits give low values 1.01 | locus YBR023C, strain chs3, hits give low values 0.994 | locus YBR171W, strain sec66, hits give low values 0.984 | locus YBR229C, strain ROT2, hits give low values 1 | locus YBR231C, strain swc5, hits give low values 0.989 | locus YBR279W, strain paf1, hits give low values 0.996 | locus YCL011C, strain gbp2, hits give low values 0.967 | locus YCL016C, strain dcc1, hits give low values 0.992 | locus YCL029C, strain bik1, hits give low values 0.977 | locus YCL061C, strain MRC1, hits give low values 1.01 | locus YCL069W, strain vba3, hits give low values 0.991 | locus YCR088W, strain abp1, hits give low values 0.997 | locus YDL005C, strain med2, hits give low values 0.98 | locus YDL035C, strain GPR1, hits give low values 0.987 | locus YDL040C, strain nat1, hits give low values 0.999 | locus YDL074C, strain BRE1, hits give low values 0.982 | locus YDL101C, strain DUN1, hits give low values 1.01 | locus YDL134C, strain PPH21, hits give low values 1.03 | locus YDL185W, strain tfp1, hits give low values 0.955 | locus YDL192W, strain arf1, hits give low values 0.983 | locus YDR001C, strain nth1, hits give low values 0.982 | locus YDR069C, strain doa4, hits give low values 0.996 | locus YDR101C, strain arx1, hits give low values 0.982 | locus YDR137W, strain rgp1, hits give low values 0.978 | locus YDR150W, strain NUM1, hits give low values 0.991 | locus YDR159W, strain sac3, hits give low values 1.02 | locus YDR162C, strain NBP2, hits give low values 1.03 | locus YDR195W, strain ref2 0.987 | locus YDR297W, strain sur2, hits give low values 0.987 | locus YDR318W, strain mcm21, hits give low values 1 | locus YDR334W, strain swr1, hits give low values 0.957 | locus YDR335W, strain msn5, hits give low values 0.98 | locus YDR388W, hits give low values 0.984 | locus YDR392W, strain spt3, hits give low values 0.975 | locus YDR502C, strain sam2, hits give low values 1.01 | locus YEL003W, strain gim4, hits give low values 0.997 | locus YEL037C, strain rad23, hits give low values 1 | locus YEL061C, strain CIN8 (second series), hits give low values 0.992 | locus YEL061C, strain CIN8, hits give low values 1 | locus YER015W, strain faa2, hits give low values 1.01 | locus YER016W, strain bim1, hits give low values 0.987 | locus YER110C, hits give low values 0.961 | locus YER111C, strain swi4, hits give low values 1.01 | locus YER155C, strain BEM2 (second series), hits give low values 1.04 | locus YER155C, strain BEM2, hits give low values 0.986 | locus YER167W, strain BCK2, hits give low values 0.992 | locus YFR010W, strain ubp6, hits give low values 1 | locus YGL078C, strain dbp3, hits give low values 1 | locus YGL086W, strain mad1, hits give low values 0.969 | locus YGL167C, strain pmr1, hits give low values 0.998 | locus YGL173C, strain kem1, hits give low values 0.981 | locus YGL227W, strain vid30, hits give low values 0.99 | locus YGL240W, strain doc1, hits give low values 0.973 | locus YGL248W, strain PDE1, hits give low values 1.02 | locus YGL253W, strain hxk2, hits give low values 0.957 | locus YGR135W, strain pre9, hits give low values 1.01 | locus YGR252W, strain gcn5, hits give low values 1.09 | locus YHR013C, strain ard1, hits give low values 0.977 | locus YHR027C, strain rpn1, hits give low values 0.976 | locus YHR030C, strain SLT2, hits give low values 0.983 and 1.05 | locus YHR079C, strain IRE1 (second series), hits give low values 0.982 | locus YHR079C, strain IRE1, hits give low values 1.06 | locus YHR094C, strain hxt1, hits give low values 0.973 | locus YHR129C, strain ARP1, hits give low values 0.993 | locus YHR142W, strain chs7, hits give low values 0.964 | locus YHR200W, strain rpn10, hits give low values 0.97 | locus YIL066C, strain RNR3, hits give low values 1 | locus YIL073C, strain SPO22, hits give low values 0.937 | locus YIL125W, strain kgd1, hits give low values 0.941 | locus YIR030C, strain dcg1, hits give low values 0.99 | locus YJL092W, strain hpr5, hits give low values 0.996 | locus YJL095W, strain BCK1 (second series), hits give low values 0.976 | locus YJL095W, strain BCK1, hits give low values 1.02 and 1.06 | locus YJL115W, strain asf1, hits give low values 0.984 | locus YJL129C, strain trk1, hits give low values 0.979 | locus YJL134W, strain LCB3, hits give low values 0.985 | locus YJL154C, strain vps35, hits give low values 0.977 | locus YJL164C, strain tpk1, hits give low values 1.02 | locus YJL166W, strain qcr8, hits give low values 0.939 | locus YJL168C, strain set2, hits give low values 0.998 | locus YJL187C, strain SWE1 (second series), hits give low values 1.02 | locus YJL187C, strain SWE1, hits give low values 0.993

Reference: PubChem BioAssay AID1159580 (chemical genetic matrix, 2015)
